Assay results: PubChem BioAssay (EPA / NIEHS)
Where “and” joins values, the source holds several entries; their conditions need not be identical. Equal values may be shown once. Calls of active or inactive are those of the source. How the source made its calls: active means hit-call score of the fitted dose curve at least 0.9, where 1 is the maximum; inactive means score below 0.9.

Test: CCTE_Mundy_HCI_Cortical_NOG_NeuriteLength: CCTE's Neurite Outgrowth Assay in rat cortical cells for Neurite Length, Mundy Lab (AID 2284213);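 on AC50: neurites imaged about 48 to 50 h after chemical exposure began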
Outline: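 First, rat primary cortical cells were plated and, 2 h later, given test chemical as a 1/10 dilution. Finally, βIII-tubulin immunostaining enabled automated imaging of neurite length.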

| SMILES | AC50 | outcome |
| --- | --- | --- |
| ClC1=C(Cl)[C@]2(Cl)[C@@H]3[C@@H]4C[C@@H]([C@H]5O[C@@H]45)[C@@H]3[C@@]1(Cl)C2(Cl)Cl | 8.83 µM (active) |  |
| CCOP(=S)(OCC)SCSC(C)(C)C | 91 µM (active) and 79.2 µM (active) |  |
| C=CC(N)=O |  | inactive |
| CO/C=C(/C(=O)OC)c1ccccc1COc1cccc(C(F)(F)F)n1 | 1.43 µM (active) |  |
| COc1ccc(O)c(C(C)(C)C)c1 |  | inactive |
| O=S(=O)(O)C(F)(F)C(F)(F)C(F)(F)C(F)(F)F |  | inactive |
| ClC1=C(Cl)[C@]2(Cl)[C@@H]3[C@@H](Cl)[C@H]4O[C@H]4[C@@H]3C1(Cl)C2(Cl)Cl | 16 µM (active) |  |
| O=S(=O)(O)C(F)(F)C(F)(F)C(F)(F)C(F)(F)C(F)(F)C(F)(F)F |  | inactive |
